This is an account of results in PubChem BioAssay.

Entries with a potency or affinity are not part of this list. Inconclusive results are not listed. Values without a mark were called inactive.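 Rule for the calls, unless noted: active = signal-lowering compounds whose fitted half-maximal concentration is at or below twice the top tested dose in every run; inconclusive = runs disagree, flat 30 to 70% inhibition, or poor curve fit; inactive = the rest.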

The first assay can be described thus: RMG-1 ovarian cancer cell viability loss – cherry-pick, dose response (AID 687029;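 active = signal drop whose fitted half-maximal concentration is at most twice the top valid dose, in every test run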;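 note: cells exposed to compound for 96 hours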). Particulars: RMG-1 viability, CellTiterGlo ATP luminescence, 96 h; series mostly up to 35 µM; activity change, negative = inhibition: at the top concentration. On the technique in general: In ATP-based viability assays light output follows the ATP content of the culture.
Turning to `C(=C\c1ccc(C2[C@@H]3CN(Cc4ccc5c(c4)OCO5)C[C@H]2N3)cc1)/c1ccccc1` (stereo partly drawn), the “activity change, negative = inhibition” value was 18.4% [at 30 µM].
On the same count and under the same terms, the value for `CCC[C@@H](CN[C@@H](CNC)[C@H](C)CC)NCC1CCC(C(C)(C)C)CC1` (stereo partly drawn) was 25.9%.
Take `CSc1ccc(COC(=O)c2cc([N+](=O)[O-])ccc2N2CCOCC2)cc1`: the “activity change, negative = inhibition” value is 17.4%.
For the compound `O=C(Cn1ncc(Cl)c(Cl)c1=O)Nc1ccc2c(c1)OCO2`, the “activity change, negative = inhibition” value was 23.5%.
On the same count and under the same terms, the value for `COc1ccc(OC)c(N(CCN2C(=O)c3ccccc3C2=O)C(=O)CCl)c1` was 29.4%; that for `COc1ccccc1N(C(C)=O)C1=C(Cl)C(=O)c2ccccc2C1=O` was 39.5%.
Same read-out and setting: then `CC(C)=CCC/C(C)=C/CN1C(=O)N(c2ccc(F)cc2)[C@H]2C[C@@H](c3ccccc3)[C@@H](C)[C@@H](C(=O)N3CCOCC3)C[C@H]21`, with 23.2%.
Consider `C/C(=N\NC(=O)c1n[nH]c2c1CCC2)c1cccs1`, for which the “activity change, negative = inhibition” value was 7.18%.
For `CNC(=O)c1cc(Oc2ccc(NC(=O)Nc3ccc(Cl)c(C(F)(F)F)c3)cc2)ccn1`, the “activity change, negative = inhibition” value is 27.6%.
As to `COc1ccc(/C=C2\CN(Cc3ccccc3)C/C(=C\c3ccc(OC)cc3OC)C2=O)c(OC)c1`, the “activity change, negative = inhibition” value is 23.3%.
On the same count and under the same terms, the value for `Cc1ccc(C(=O)O/N=C(\N)c2ccccn2)cc1` was 39.5%; that for `CCOC(=O)c1c2c(n(Cc3ccccc3)c1C)C(=O)C(=O)c1ccccc1-2` was 40.5%.
Still for that read-out and setting: then `CC(=O)N(C1=C(Cl)C(=O)c2ccccc2C1=O)C1CCCCC1`, with 33.8%; and `COc1ccc(N(Cc2cc3cc(OC)ccc3[nH]c2=O)S(=O)(=O)c2ccc(NC(C)=O)cc2)cc1`, with 41.7%; and `COc1ccc(Oc2ccc(/C=C/C(=O)c3cccc(OC)c3)cc2[N+](=O)[O-])cc1`, with 11.7%.
As for `Cc1cccc(-n2ncc(Cl)c(Cl)c2=O)c1`, the “activity change, negative = inhibition” value was 42.5%.
On the same count and under the same terms, the value for `CCCCCCCN(C(=O)CCl)c1cccc(C)c1` was 11.7%.
Regarding `Cc1ccc(C(=O)Nc2cnc3ccccc3c2)cc1`, the “activity change, negative = inhibition” value is 56.8%.
Turning to `C#CC(=O)N(c1ccc(OC)cc1OC)C(C(=O)NC1CCCC1)c1cccs1` (stereo not drawn), the “activity change, negative = inhibition” value was 17.5%.
On to `C(=N\Nc1nc2ccccc2s1)/c1ccccn1`, for which the “activity change, negative = inhibition” value is 22.7%.
`O=C(CCl)N=c1sccn1Cc1ccc(Cl)cc1Cl`: the “activity change, negative = inhibition” value is 17.4%.
The same measure, in the same setting: the value for `CC(C)c1ccc(-c2nc3ccccc3s2)cc1` was 2.66%.
In the case of `NC1=C(Cl)C(=O)c2ccc(S(N)(=O)=O)cc2C1=O`, the “activity change, negative = inhibition” value was 16.9%.
On the same count and under the same terms, the value for `COc1ccc(C(=O)CN2C(=O)c3ccccc3S2(=O)=O)cc1` was 19.7%; that for `CC(C)Nc1ccc(Nc2ccnc3cc4ccccc4cc23)cc1` was 29.4%.
Same read-out and setting: the value for `Cc1nc2c(=O)n(C)c(=O)n(C)c2nc1Cl` was 31.8%; that for `C=C1C(=O)[C@]23C[C@H]1CCC2[C@@]1(C)C(C[C@@H]3O)[C@](C)(C(=O)OC)CC[C@@H]1O` (stereo partly drawn) was 21.5%.
`O=[N+]([O-])c1c(Nc2cccc(O)c2)cc(Cl)c2nonc12`: the “activity change, negative = inhibition” value was 43.8%.
Still for that read-out and setting: then `COc1ccc(C(=O)O/N=C(\N)c2ccccn2)cc1`, with 25.8%; and `COc1cccc(N2CCN(c3ncnc4c3cnn4-c3ccc(C)cc3C)CC2)c1`, with 22%.
For the compound `COC(=O)C1=C(C)N(Cc2ccc(C(F)(F)F)cc2)C(=NCc2ccccc2)NC1c1cccc(F)c1` (stereo not drawn), the “activity change, negative = inhibition” value is 8.73%.
The same measure, in the same setting: the value for `COc1ccc(N2C(=O)CC(Sc3nnnn3-c3ccc(F)cc3)C2=O)cc1` (stereo not drawn) was 12.4%; that for `CCOc1ccc(NC(=O)Nc2cccc(C(=O)O)c2)cc1` was 7.93%; that for `COc1ccc(CN(C)C[C@H]2OCCCC[C@H](C)Oc3ccc(NC(=O)Nc4ccc(C(F)(F)F)cc4)cc3C(=O)N([C@@H](C)CO)C[C@H]2C)cc1` was 13.3%.
Same read-out and setting: the value for `CS(=O)(=O)c1ccc(C(=O)OCC(=O)NCc2cccs2)cc1[N+](=O)[O-]` was -25.4%.
Still for that read-out and setting: then `Cc1ccc(S(=O)(=O)c2ncccc2[N+](=O)[O-])cc1`, with 31.9%; and `O=C(NCCc1ccccc1)C(c1cccs1)N(C(=O)CCl)c1ccc(Cl)cc1` (stereo not drawn), with 11.5%; and `COc1cccc(/C=N/Nc2nc(Nc3ccc([N+](=O)[O-])cc3)nc(N3CCCC3)n2)c1O`, with 19%.
Consider `OC(c1cc(-c2ccc(C(F)(F)F)cc2)nc(C(F)(F)F)c1)C1CCCCN1` (stereo not drawn), for which the “activity change, negative = inhibition” value was 32.2%.

The nature of the next assay: CMV-driven luciferase expression suppression in HEK293 – cell-based, luminescence, dry powder, counter-screen for Pax8 inhibitor project, dose response (AID 743020).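 Note: HEK293 cells stably expressing the CMV luciferase reporter.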 As to conditions: HEK293 CMV-luciferase reporter, SteadyGlo luminescence, 24 h; series mostly up to 35 µM; activity change, negative = inhibition: at the top concentration. (In general: The purpose of a counterscreen is to sort out artefacts and off-target activity.)
As to `C(=C\c1ccc(C2[C@@H]3CN(Cc4ccc5c(c4)OCO5)C[C@H]2N3)cc1)/c1ccccc1` (stereo partly drawn), the “activity change, negative = inhibition” value is -0.569% [at 30 µM].
`CCC[C@@H](CN[C@@H](CNC)[C@H](C)CC)NCC1CCC(C(C)(C)C)CC1` (stereo partly drawn): the “activity change, negative = inhibition” value was 11.6%.
On to `CSc1ccc(COC(=O)c2cc([N+](=O)[O-])ccc2N2CCOCC2)cc1`, for which the “activity change, negative = inhibition” value is -14.6%.
In the case of `O=C(Cn1ncc(Cl)c(Cl)c1=O)Nc1ccc2c(c1)OCO2`, the “activity change, negative = inhibition” value is -0.718%.
On the same count and under the same terms, then `COc1ccc(OC)c(N(CCN2C(=O)c3ccccc3C2=O)C(=O)CCl)c1`, with -24.8%; and `COc1ccccc1N(C(C)=O)C1=C(Cl)C(=O)c2ccccc2C1=O`, with 179%.
On the same count and under the same terms, then `CC(C)=CCC/C(C)=C/CN1C(=O)N(c2ccc(F)cc2)[C@H]2C[C@@H](c3ccccc3)[C@@H](C)[C@@H](C(=O)N3CCOCC3)C[C@H]21`, with 6.96%; and `C/C(=N\NC(=O)c1n[nH]c2c1CCC2)c1cccs1`, with 3.33%; and `CNC(=O)c1cc(Oc2ccc(NC(=O)Nc3ccc(Cl)c(C(F)(F)F)c3)cc2)ccn1`, with -12.8%.
`COc1ccc(/C=C2\CN(Cc3ccccc3)C/C(=C\c3ccc(OC)cc3OC)C2=O)c(OC)c1`: the “activity change, negative = inhibition” value was -20%.
Take `Cc1ccc(C(=O)O/N=C(\N)c2ccccn2)cc1`: the “activity change, negative = inhibition” value was 4.1%.
As to `CCOC(=O)c1c2c(n(Cc3ccccc3)c1C)C(=O)C(=O)c1ccccc1-2`, the “activity change, negative = inhibition” value was -23.3%.
Still for that read-out and setting: the value for `CC(=O)N(C1=C(Cl)C(=O)c2ccccc2C1=O)C1CCCCC1` was 3.85%; that for `COc1ccc(N(Cc2cc3cc(OC)ccc3[nH]c2=O)S(=O)(=O)c2ccc(NC(C)=O)cc2)cc1` was -12.7%.
Still for that read-out and setting: the value for `COc1ccc(Oc2ccc(/C=C/C(=O)c3cccc(OC)c3)cc2[N+](=O)[O-])cc1` was 16.7%; that for `Cc1cccc(-n2ncc(Cl)c(Cl)c2=O)c1` was -30.7%; that for `CCCCCCCN(C(=O)CCl)c1cccc(C)c1` was 21.1%.
Turning to `Cc1ccc(C(=O)Nc2cnc3ccccc3c2)cc1`, the “activity change, negative = inhibition” value was -8.97%.
With `C#CC(=O)N(c1ccc(OC)cc1OC)C(C(=O)NC1CCCC1)c1cccs1` (stereo not drawn), the “activity change, negative = inhibition” value is -7.84%.
Still for that read-out and setting: then `C(=N\Nc1nc2ccccc2s1)/c1ccccn1`, with -15%; and `O=C(CCl)N=c1sccn1Cc1ccc(Cl)cc1Cl`, with -5.26%.
With `CC(C)c1ccc(-c2nc3ccccc3s2)cc1`, the “activity change, negative = inhibition” value was -37.4%.
Same read-out and setting: the value for `NC1=C(Cl)C(=O)c2ccc(S(N)(=O)=O)cc2C1=O` was -23.1%.
Consider `COc1ccc(C(=O)CN2C(=O)c3ccccc3S2(=O)=O)cc1`, for which the “activity change, negative = inhibition” value was 2.71% [at 16 µM].
On the same count and under the same terms, the value for `CC(C)Nc1ccc(Nc2ccnc3cc4ccccc4cc23)cc1` was 261%; that for `Cc1nc2c(=O)n(C)c(=O)n(C)c2nc1Cl` was 10.9%.
As to `C=C1C(=O)[C@]23C[C@H]1CCC2[C@@]1(C)C(C[C@@H]3O)[C@](C)(C(=O)OC)CC[C@@H]1O` (stereo partly drawn), the “activity change, negative = inhibition” value is 290%.
Still for that read-out and setting: then `O=[N+]([O-])c1c(Nc2cccc(O)c2)cc(Cl)c2nonc12`, with -42.2%; and `COc1ccc(C(=O)O/N=C(\N)c2ccccn2)cc1`, with 3.79%.
On to `COc1cccc(N2CCN(c3ncnc4c3cnn4-c3ccc(C)cc3C)CC2)c1`, for which the “activity change, negative = inhibition” value is -0.49%.
Take `COC(=O)C1=C(C)N(Cc2ccc(C(F)(F)F)cc2)C(=NCc2ccccc2)NC1c1cccc(F)c1` (stereo not drawn): the “activity change, negative = inhibition” value was 0.633%.
On the same count and under the same terms, the value for `COc1ccc(N2C(=O)CC(Sc3nnnn3-c3ccc(F)cc3)C2=O)cc1` (stereo not drawn) was 8.08%.
On the same count and under the same terms, then `CCOc1ccc(NC(=O)Nc2cccc(C(=O)O)c2)cc1`, with 6.35%.
For the compound `COc1ccc(CN(C)C[C@H]2OCCCC[C@H](C)Oc3ccc(NC(=O)Nc4ccc(C(F)(F)F)cc4)cc3C(=O)N([C@@H](C)CO)C[C@H]2C)cc1`, the “activity change, negative = inhibition” value was -9.56%.
Consider `CS(=O)(=O)c1ccc(C(=O)OCC(=O)NCc2cccs2)cc1[N+](=O)[O-]`, for which the “activity change, negative = inhibition” value is 0.59%.
Same read-out and setting: then `Cc1ccc(S(=O)(=O)c2ncccc2[N+](=O)[O-])cc1`, with 15%; and `O=C(NCCc1ccccc1)C(c1cccs1)N(C(=O)CCl)c1ccc(Cl)cc1` (stereo not drawn), with -3.09%.
Same read-out and setting: then `COc1cccc(/C=N/Nc2nc(Nc3ccc([N+](=O)[O-])cc3)nc(N3CCCC3)n2)c1O`, with 5.39%; and `OC(c1cc(-c2ccc(C(F)(F)F)cc2)nc(C(F)(F)F)c1)C1CCCCN1` (stereo not drawn), with -3.75%.
